# Compounds with a hit are over-represented: about 3% of the library has one in this group of screens.
# SARS PLP yeast: qHTS of Yeast-based Assay for SARS-CoV PLP | S. cerevisiae expressing SARS-CoV PLpro, growth rescue | Potency, µM (series often up to 32.9 µM), for inactives: at the top dose activity, positive = growth rescue, actives largely listed as activators | 330,000 compounds, 0.19% hits | AID 485353, 2010; calls by dose curve; note: 0% is about no effect; nearly all actives have a fitted effect of over 55% in size
# Sm TGR block: qHTS Assay for the Inhibitors of Schistosoma Mansoni Peroxiredoxins; 360,000 compounds, 3% hits; purified TGR, DTNB reduction, TNB absorbance 405 nm; Potency, µM (top dose mostly 114 µM), without a hit: at the top dose activity change, negative = inhibition, usual class: inhibitors; Schistosoma mansoni thioredoxin glutathione reductase (TGR), Q962Y6; AID 485364, 2010; active = well fitted inhibition curve with a large enough effect; inconclusive = small, poorly fitted or top-dose-only effect; inactive = no such curve, though single readings can be large or run the other way; note: % is set by controls: 0 for no effect and ±100 for the full control effect; nearly all actives have a fitted effect of over 60% in size
#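 Kinetic colorimetric format: TGR-catalysed, NADPH-driven DTNB reduction monitored via TNB absorbance. Enzyme dispensed at 20 nM; compound exposure 15 min at room temperature before reaction start.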
# Numbers without * were called inactive; ? = inconclusive; · = no result given; ! = a repeat was not active. Potency is the fitted concentration of half-maximal effect.
SMILES,SARS PLP yeast,Sm TGR block
CC(=O)OCC1=C(C(=O)O)N2C(=O)C(NC(=O)c3ccc(COc4c(C)cccc4Cl)o3)C2SC1 (centres undefined),2.1%,20µM*
O=C(O)c1cc(-c2ccccc2)nc2ccccc12,-4.1%,11.0%
Cn1c(=O)c2c(ncn2CC(=O)Nc2cc(Cl)cc(Cl)c2)n(C)c1=O,·,1.0%
O=C(CSc1nc2ccc([N+](=O)[O-])cc2[nH]1)c1ccc2ccccc2c1,-6.8%,-10.8%
CCOC(=O)c1c(C)nn(-c2ccc(NC(=O)/C=C/C(=O)O)cc2)c1C,-5.8%,50.1µM*
CCN1CCN(S(=O)(=O)c2ccc(Cl)c(C(=O)NC(C)c3ccccc3Cl)c2)CC1 (centres undefined),8.1%,-9.6%
Cc1nnc(SCC2=C(C(=O)O)N3C(=O)C(NC(=O)COc4ccccc4)C3SC2)s1 (centres undefined),-5.4%,7.94µM*
CCN(c1ccc(C)cc1C)S(=O)(=O)c1nnc(NC(=O)c2ccc(F)cc2)s1,·,6.9%
CC(=O)N1CC=CC1(CC(C)C)C(=O)NCCc1c[nH]c2ccccc12 (centres undefined),-14.2%,-13.1%
CC(C)(C)c1ccc(S(=O)(=O)NCc2ccc3c(c2)CCN3C(=O)c2ccccc2)cc1,·,3.3%
CC(=O)NN1C(=O)/C(=C\c2ccc(O)cc2)SC1=S,-1.1%,-10.5%
CCN(c1ccccc1C)S(=O)(=O)c1nnc(NC(=O)c2ccco2)s1,-6.0%,20µM*!
O=C(c1ccc(CS(=O)(=O)c2ccccc2)o1)N1CCOCC1,4.2%,39.8µM*
CC(=O)c1cccc(NC(=O)C2CCN(c3nnc(-n4cccc4)s3)CC2)c1,·,-7.5%
Cc1ccccc1CNC(=O)c1cnc2sc(N3CCOCC3)nn2c1=O,·,2.4%
O=C(NCCc1ccccc1Cl)c1sc2ncccc2c1-n1cccc1,·,-1.7%
O=C(O)CCc1ccc(-c2ccc(Br)cc2)n1-c1cccc(O)c1,-1.2%,31.6µM*
O=C(NCc1ccc(F)cc1)c1cnc(N2CCCCC2)c2ccccc12,·,-106.1%
CCN(c1ccccc1)S(=O)(=O)c1ccc2[nH]cc(C(=O)NCc3ccc(C)cc3)c(=O)c2c1,·,7.2%
Cc1ccc(S(=O)(=O)/N=C2/C=C(Sc3ncn[nH]3)C(=O)c3ccccc32)c(C)c1,-78.0%,0.631µM*
CCOC(=O)C1(CCc2ccccc2)CCN(C2Cc3ccccc3C2)CC1,-0.8%,5.5%
O=C(O)C(O)Cc1c[nH]c2ccccc12 (centres undefined),2.3%,6.5%
COc1ccc(CNC(=O)Cn2c(SCC(=O)Nc3ccc(OC)cc3)nc3ccccc32)cc1,·,-5.5%
CC(C)CC(=O)Nc1ccc(S(=O)(=O)Nc2cc3c(cc2N2CCOCC2)n(C)c(=O)c(=O)n3C)cc1,·,-25.4%
COc1ccc(NC(=O)CSC2=Nc3ccccc3C3=NC(CC(=O)NCCc4ccccc4)C(=O)N23)cc1 (centres undefined),·,12.9%
SMILES,SARS PLP yeast,Sm TGR block
CCCS(=O)(=O)c1nc(S(=O)(=O)c2ccc(C)cc2)c(NCc2ccco2)s1,5.2%,17.8µM*
CC(OC(=O)c1ccc(-c2ccc([N+](=O)[O-])cc2)o1)C(=O)NC(N)=O (centres undefined),5.4%,4.47µM*
S=c1nc(-c2ccccc2)n(CCCN2CCOCC2)c2c1CCCC2,2.6%,?
Cc1cc(-c2nc(C)c(-c3nnc(SCC(=O)Nc4cc(Cl)cc(Cl)c4)n3C)s2)no1,-1.5%,-8.9%
Cc1ccc(CNC(=O)Cn2c(=O)oc3ccccc32)o1,-5.7%,28.2µM*
O=C(Cn1nnc(-c2cccs2)n1)NCCc1ccccc1,-2.8%,-8.4%
Cc1cccc(Cn2c(=O)n3nc(-c4ccccc4)nc3c3ccccc32)c1,·,2.3%
Cc1cccc(N2C(=O)C(CC(=O)Nc3ccc(F)cc3)N(C3CCCC3)C2=O)c1 (centres undefined),·,-3.3%
Cc1c(N=NC2=C(O)CCCC2=O)c(=O)n(-c2ccccc2)n1C,0.6%,17.8µM*
O=C1CCCC2=C1C(c1cccc(O)c1)c1c(ccc3ncccc13)N2 (centres undefined),0.3%,31.6µM*
CCC(=O)c1cn(CC(=O)Nc2ccccc2)c2ccccc12,-0.5%,3.3%
Cc1ccccc1NC(=O)CCn1cnc2onc(-c3ccc(F)cc3)c2c1=O,·,-0.1%
COc1ccc(C(C)=O)cc1COc1ccccc1[N+](=O)[O-],2.0%,11.2µM*
O=C(C1=NN[C@@H]2C(=O)N(c3ccccc3C(F)(F)F)C(=O)[C@H]12)c1cnccn1,-6.5%,-23.1%
Cc1ccc2c(c1)N(CCC(=O)NCc1ccccc1Cl)C(=O)CO2,·,6.3%
Cc1cccc(C(=O)Nc2nnc(S(=O)(=O)N(C)Cc3ccc(Cl)cc3)s2)c1,·,0.2%
COC(=O)c1c(NC(=O)c2nc(SCc3ccc(F)cc3)ncc2Cl)sc2c1CCCC2,·,0.8%
Cc1ccc(C)c(NC(=O)CSc2nc3c([nH]c4ccccc43)c(=O)n2-c2ccc(F)cc2)c1,·,6.2%
CCCOc1ccc(C(O)(CCN2CCCCC2)c2ccccc2OC)cc1 (centres undefined),-0.2%,?
COc1cccc(/C(O)=C2/C(=O)C(=O)N(Cc3ccco3)C2c2ccncc2)c1 (centres undefined),-20.0%,28.2µM*
CCc1cccc(CC)c1NC(=O)Cn1nnc2sc(-c3ccccc3)cc2c1=O,·,-6.0%
CC(=O)c1cccc(NC(=S)NCc2ccco2)c1,-0.3%,?
CNC(=S)N/N=C(\C)c1ccccc1,0.8%,5.62µM*
Cc1nc2ccc(S(=O)(=O)N(C)CC(=O)Nc3cccc(C(F)(F)F)c3)cc2s1,·,-1.2%
O=C(CN1C(=O)C2CC=CCC2C1=O)Nc1ccc(Br)cc1 (centres undefined),?,-3.6%
SMILES,SARS PLP yeast,Sm TGR block
Cc1c(Cl)cccc1NC(CC(=O)c1ccccc1)C(=O)O (centres undefined),-17.4%,1µM*
O=C(O)CCc1ccc(-c2ccccc2)n1-c1cccc(C(=O)O)c1,-1.2%,11.2µM*
O=C(CCC1N=C2c3ccccc3N=C(SCc3ccc(F)cc3)N2C1=O)NCc1ccco1 (centres undefined),?,25.1µM*
C#CCOCCOCCOCCNc1nc(N2CCN(C(=O)CCCCCCCCCCNC(=O)[C@H](CO)n3cc(CCCSC)nn3)CC2)nc(N2CCN(C(=O)CCCCCCCCCCNC(=O)[C@H](CCCCN)n3cc(CCO)nn3)CC2)n1,0.9%,·
COc1ccc(N2CC3=C(C2=O)C(c2ccc(Br)cc2)NC(=O)N3C)cc1 (centres undefined),·,1.1%
O=C(Nc1ccc(OC(F)F)cc1)c1ncc(Cl)c(Cl)c1Cl,-0.7%,5.9%
c1coc(-c2nc3ccccc3nc2-c2ccco2)c1,-1.6%,3.55µM*
Cc1oc(-c2ccccc2)nc1CNC(=O)Nc1ccccc1,·,-11.6%
Cc1cc(C)nc(NN2C(=O)/C(=C/c3ccccc3)SC2=S)n1,4.3%,-0.9%
CN1C(=O)CC(Nc2cccc3cccc(N)c23)C1=O (centres undefined),0.4%,31.6µM*
COc1ccc(C(O)(CCc2ccccc2)CCN2CCCCC2)cc1 (centres undefined),15.3%,2.82µM*
CCOC(=O)C1(CCc2ccccc2)CCN(C2CCSCC2)CC1,2.2%,11.2µM*
Cc1ccc(C)c(N2CCN(C(=O)c3ccc4nc(-c5ccco5)c(-c5ccco5)nc4c3)CC2)c1,3.2%,6.31µM*
O=C(CCS(=O)(=O)c1nc(-c2ccc3c(c2)OCO3)cc(C(F)(F)F)n1)Nc1ccc(F)cc1F,·,-21.1%
CC(=O)N1CCc2cc(S(=O)(=O)NC(Cc3ccccc3)C(=O)Nc3ccc(Cl)cc3)ccc21 (centres undefined),·,4.3%

# Bioassay records deposited in PubChem by National Center for Advancing Translational Sciences (NCATS).
